Screens from PubChem BioAssay.
Sampled rows, rich in hits. Any-hit rate of the full collection: about 3.6%.
A3G deaminase – APOBEC3G DNA deaminase inhibitors, primary screen, biochemical, fluorescence, single-stranded DNA substrate, uHTS; AID 493012, 2011; inhibition, % at 20 µM; 0.28% of 330,000 active; DNA dC->dU-editing enzyme APOBEC-3G (Homo sapiens), Q9HC16; recombinant A3G, ssDNA deamination FAM/TAMRA fluorescence;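 active means inhibition of at least 40% at 20 µM, with no more than 30% in the related APOBEC3A deaminase screen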;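 further: plate controls were DMSO wells with A3G for no effect and wells lacking A3G enzyme for full effect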
A3A deaminase – APOBEC3A ssDNA deaminase inhibitors, primary screen, selectivity assay for APOBEC3G inhibitor project, biochemical, FAM/TAMRA oligo cleavage fluorescence; DNA dC->dU-editing enzyme APOBEC-3A (Homo sapiens), P31941; recombinant A3A, FAM/TAMRA ssDNA deamination fluorescence; inhibition, % at 20 µM; 0.41% of 330,000 active; AID 493011, 2011;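 active means at least 40% inhibition at 20 µM here, with at most 30% in a related deaminase screen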;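 further: plate controls were A3A with DMSO for no effect and wells lacking A3A enzyme for full effect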
Target sequence (P31941 whole entry, looked up): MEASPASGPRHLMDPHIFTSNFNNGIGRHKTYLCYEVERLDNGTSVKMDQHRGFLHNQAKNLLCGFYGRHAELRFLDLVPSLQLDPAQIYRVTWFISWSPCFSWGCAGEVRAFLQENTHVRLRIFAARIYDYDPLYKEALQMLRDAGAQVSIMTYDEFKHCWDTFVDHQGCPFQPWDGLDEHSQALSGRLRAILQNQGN
PHOSPHO1 block – PubChem AID 1565; Phosphoethanolamine/phosphocholine phosphatase (Homo sapiens), Q8TCT1; recombinant PHOSPHO1, absorbance phosphatase assay; inhibition, % at 13.3 µM; 1.1% of 290,000 active; in the data active means inhibition above about 60%
MITF TRPM1 HTS – activators of MITF-driven TRPM1 promoter reporter, primary screen, cell-based, SK-MEL-5, luciferase, single point | SK-MEL-5 TRPM1-promoter luciferase, 24 h; % of positive control, neutral wells = 0 | activation, % at 12.5 µM | 0.75% of 300,000 active | AID 588334, 2011;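 active means mean activation of at least 80% with every replicate also reaching 80%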;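 further: 0% = neutral control wells and 100% = parthenolide positive control wells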
Wnt bcat act – Wnt/beta-catenin pathway activators, primary screen, cell-based, plate reader, single point | Wnt/beta-catenin reporter cell assay, activator | activation, % at 9.35 µM | 1.2% of 300,000 active; in the data active means activation above about 30%, passing the limit was not always enough;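 further: 0% = neutral control wells and 100% = positive control wells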
esBAF inh – Bmi1 luciferase reporter increase in mESCs, primary screen, esBAF inhibitor project, mouse ES cells, Bmi1 luciferase knock-in, single point; 2% of 350,000 active; reporter increase, % at 12.5 µM; AID 602393, 2012; 24 h; 100% = twice the neutral-well signal; in the data active means activation above about 40%;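 further: 0% = median of the plate's neutral control wells and 100% = double that signal; a rise in the Bmi1 reporter signal indicates esBAF inhibition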
Numbers without * were called inactive; nt = no result given.

SMILES	A3G deaminase	A3A deaminase	PHOSPHO1 block	MITF TRPM1 HTS	Wnt bcat act	esBAF inh
CC1(C)Cc2c(oc3ncn4ncnc4c23)CO1	-7	-1	13	-12	0	1
c1ccc(CN=C2NN=C(c3ccccc3)CS2)cc1	4	-6	-86	73	8	46*
OC(c1ccc(F)c(F)c1)c1nc(-c2cnc3ccccc3c2)cs1 (stereo not given)	nt	nt	nt	nt	21	51*
CC(C)=CCc1c(O)cc2c(=O)c3ccc(O)cc3oc2c1O	-8	-5	nt	nt	-2	59*
CC1CCCN(CCOc2ccc3ccccc3c2Br)C1 (stereo not given)	-14	-2	32	96*	-1	nt
CC(C)NC(=O)c1cc(-c2ccc(Br)cc2)on1	-3	-3	3	111*	nt	32
CCOc1ccccc1-n1nnnc1SCC(=O)OC	-7	-4	22	2	-1	10
O=c1oc(/C=C/c2ccco2)nc2sc3c(c12)CCC3	14	39	32	82*	-4	-11
COc1cccc(NC(=O)N2C[C@H](O)COC[C@H]3O[C@H](CC(=O)N(C)C)CC[C@@H]32)c1	nt	nt	nt	nt	nt	6
CCCNC(=O)N1[C@H](CO)[C@@H](c2ccccc2)[C@@H]1CNC(=O)c1ccc(F)cc1	nt	nt	nt	nt	nt	2
CCCNC(=O)N(C)C[C@H]1Oc2cc(C#CCN(C)C)ccc2S(=O)(=O)N([C@H](C)CO)C[C@H]1C	nt	nt	nt	nt	nt	1
O=C(CNc1ccccc1)Nc1ccc(F)cc1	-1	-3	11	74	nt	52*
O=C(COc1cc(Cl)c(Cl)cc1Cl)Nc1ccncc1	1	3	-3	nt	10	12
C[C@@H]1CN([C@@H](C)CO)S(=O)(=O)c2ccc(Br)cc2O[C@@H]1CN(C)CC1CC1	nt	nt	nt	nt	nt	2
COc1ccc(-c2cc3nc[nH]c(=O)c3s2)cc1	-7	-1	7	27	34*	7
COc1ccc(S(=O)(=O)Nc2ccc3c(c2)CC(=O)N([C@@H](C)CO)C[C@@H](C)[C@@H](CN(C)S(=O)(=O)c2c(C)noc2C)O3)cc1	nt	nt	nt	nt	nt	-4
Cn1cccc1C(=O)C(=O)Nc1cccc(Cl)c1Cl	-4	1	16	58	nt	63*
Cc1ccccc1N(CC(=O)Nc1ccc(S(=O)(=O)N2CCOCC2)cc1)S(C)(=O)=O	-5	-1	63*	-1	0	nt
COCc1cc(=O)[nH]c(=S)[nH]1	-4	-3	-2	7	nt	nt
CC(C)(C)C1CCc2c(sc3c2C(=O)NC(c2ccco2)N3)C1 (stereo not given)	0	0	14	95*	1	23
CN1C(=O)c2cc(NC(=O)c3cccc(F)c3)ccc2OC[C@H]2O[C@@H](CC(=O)O)CC[C@@H]21	nt	nt	nt	nt	nt	-3
COc1ccc(Br)c(C(=O)Nc2nc3ccccc3[nH]2)c1	5	-1	40	92*	6	49*
CC(Sc1nnnn1C)C(=O)Nc1ccc(Oc2ccccc2)cc1 (stereo not given)	2	3	-7	12	7	17
COc1ccc2cc(C(=O)N3CCN(C)CC3)[nH]c2c1	-5	-1	48	44	17	23
Cc1ccc2nc(N3C(=O)C(O)=C(C(=O)c4ccco4)C3c3cccs3)sc2c1 (stereo not given)	-2	-3	86*	10	nt	nt
SMILES	A3G deaminase	A3A deaminase	PHOSPHO1 block	MITF TRPM1 HTS	Wnt bcat act	esBAF inh
C/C=C/c1cnc2c(c1)C(=O)N([C@@H](C)CO)C[C@H](C)[C@H](CN(C)C(=O)c1cnccn1)O2	nt	nt	nt	nt	nt	-3
O=C(Nc1ccc(Br)c(Cl)c1)c1ccco1	-4	-3	-10	61	nt	52*
COC(=O)C1=C(C(=O)OC)SC(=C2C(=S)C(C)(C)N(C(=O)C(C)C)c3ccccc32)S1	6	5	80*	-4	-1	-3
COc1ccc(C(=O)NN=C2CCCC2)cc1	-8	-4	nt	nt	0	45*
O=C(CNC(=O)c1cccs1)c1ccc([N+](=O)[O-])cc1	-2	0	67*	69	nt	nt
CC(C)CC#Cc1ccc2c(c1)O[C@H](CN(C)Cc1cncnc1)[C@@H](C)CN([C@@H](C)CO)S2(=O)=O	nt	nt	nt	nt	nt	6
